Results: PubChem BioAssay AID1159580 (chemical genetic matrix, 2015)
The campaign covered roughly 5,500 compounds. About 2,000 (36%) were called active. About 18% were inconclusive and are not listed. Cut-off read from the data, not from the text of the source: active = normalized growth mostly below about 0.91 (no sharp cut-off); inconclusive = no clear call, values can overlap the other calls; inactive = mostly above about 0.92. The list shows a part of the results.

Assay: chemical genetic growth profiling, strain panel (AID 1159580);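 note: tested at 20 µM; growth read once vehicle control cultures reached saturation at 30 °C; 1 = growth at the plate median or of vehicle wells; lower values mean less growth of the strain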
Conditions: S. cerevisiae deletion strains, growth OD

Measured: normalized growth

COc1ccc(C(c2ccc(OC)cc2)C(Cl)(Cl)Cl)cc1
inactive: locus YAL013W, strain DEP1, hits give low values 1 | locus YAL021C, strain ccr4, hits give low values 0.989 | locus YAL026C, strain drs2, hits give low values 1.01 | locus YAL030W, strain snc1, hits give low values 1.02 | locus YBL061C, strain skt5, hits give low values 1.01 | locus YBR009C, strain hhf1, hits give low values 1.01 | locus YBR021W, strain FUR4, hits give low values 0.974 | locus YBR023C, strain chs3, hits give low values 0.998 | locus YBR171W, strain sec66, hits give low values 1 | locus YBR229C, strain ROT2, hits give low values 0.997 | locus YBR231C, strain swc5, hits give low values 1.01 | locus YBR279W, strain paf1, hits give low values 1.02 | locus YCL011C, strain gbp2, hits give low values 1.02 | locus YCL016C, strain dcc1, hits give low values 1.01 | locus YCL029C, strain bik1, hits give low values 0.981 | locus YCL061C, strain MRC1, hits give low values 1.01 | locus YCL069W, strain vba3, hits give low values 1.02 | locus YCR088W, strain abp1, hits give low values 1.01 | locus YDL005C, strain med2, hits give low values 1.01 | locus YDL035C, strain GPR1, hits give low values 0.999 | locus YDL040C, strain nat1, hits give low values 1.02 | locus YDL074C, strain BRE1, hits give low values 0.986 | locus YDL101C, strain DUN1, hits give low values 0.996 | locus YDL134C, strain PPH21, hits give low values 1 | locus YDL185W, strain tfp1, hits give low values 0.981 | locus YDL192W, strain arf1, hits give low values 0.992 | locus YDR001C, strain nth1, hits give low values 1.01 | locus YDR069C, strain doa4, hits give low values 0.992 | locus YDR101C, strain arx1, hits give low values 0.995 | locus YDR137W, strain rgp1, hits give low values 0.959 | locus YDR150W, strain NUM1, hits give low values 1 | locus YDR159W, strain sac3, hits give low values 0.972 | locus YDR162C, strain NBP2, hits give low values 1.01 | locus YDR195W, strain ref2 1.07 | locus YDR297W, strain sur2, hits give low values 1 | locus YDR318W, strain mcm21, hits give low values 0.996 | locus YDR334W, strain swr1, hits give low values 1.03 | locus YDR335W, strain msn5, hits give low values 1.01 | locus YDR388W, hits give low values 0.988 | locus YDR392W, strain spt3, hits give low values 0.957 | locus YDR502C, strain sam2, hits give low values 0.989 | locus YEL003W, strain gim4, hits give low values 0.994 | locus YEL037C, strain rad23, hits give low values 1.01 | locus YEL061C, strain CIN8 (second series), hits give low values 1.01 | locus YEL061C, strain CIN8, hits give low values 0.995 | locus YER015W, strain faa2, hits give low values 0.984 | locus YER016W, strain bim1, hits give low values 1.02 | locus YER110C, hits give low values 0.984 | locus YER111C, strain swi4, hits give low values 1.01 | locus YER155C, strain BEM2 (second series), hits give low values 1 | locus YER155C, strain BEM2, hits give low values 0.989 | locus YER167W, strain BCK2, hits give low values 0.996 | locus YFR010W, strain ubp6, hits give low values 1.01 | locus YGL078C, strain dbp3, hits give low values 0.991 | locus YGL086W, strain mad1, hits give low values 1.02 | locus YGL167C, strain pmr1, hits give low values 1.01 | locus YGL173C, strain kem1, hits give low values 1 | locus YGL227W, strain vid30, hits give low values 1.01 | locus YGL240W, strain doc1, hits give low values 1.02 | locus YGL248W, strain PDE1, hits give low values 0.987 | locus YGL253W, strain hxk2, hits give low values 0.997 | locus YGR078C, strain PAC10, hits give low values 1.01 | locus YGR135W, strain pre9, hits give low values 0.994 | locus YGR229C, strain SMI1, hits give low values 1 | locus YGR252W, strain gcn5, hits give low values 0.947 | locus YHR013C, strain ard1, hits give low values 0.949 | locus YHR027C, strain rpn1, hits give low values 1 | locus YHR030C, strain SLT2, hits give low values 1 | locus YHR079C, strain IRE1 (second series), hits give low values 0.979 | locus YHR094C, strain hxt1, hits give low values 0.994 | locus YHR129C, strain ARP1, hits give low values 1 | locus YHR142W, strain chs7, hits give low values 0.988 | locus YHR200W, strain rpn10, hits give low values 0.985 | locus YIL066C, strain RNR3, hits give low values 0.977 | locus YIL073C, strain SPO22, hits give low values 0.952 | locus YIL125W, strain kgd1, hits give low values 0.996 | locus YIR030C, strain dcg1, hits give low values 0.998 | locus YJL092W, strain hpr5, hits give low values 1.01 | locus YJL095W, strain BCK1 (second series), hits give low values 1.02 | locus YJL095W, strain BCK1, hits give low values 1.03 | locus YJL115W, strain asf1, hits give low values 1.01 | locus YJL134W, strain LCB3, hits give low values 0.989 | locus YJL154C, strain vps35, hits give low values 1.01 | locus YJL164C, strain tpk1, hits give low values 0.988 | locus YJL166W, strain qcr8, hits give low values 0.992 | locus YJL168C, strain set2, hits give low values 0.989 | locus YJL187C, strain SWE1 (second series), hits give low values 0.997 | locus YJL187C, strain SWE1, hits give low values 1.03
active: locus YJL129C, strain trk1, hits give low values 0.847
